GPR151 activ – activates the human receptor GPR151; PathHunter beta-arrestin GPR151 cells, luminescence; actives 1% (n = 650,000); activation, % at 11.2 µM; AID 1508602; in the data active = activation above about 4.9%;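 note: 0% = median of compound wells and 100% = cells with positive control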
Target sequence (Q8TDV0 whole entry, looked up): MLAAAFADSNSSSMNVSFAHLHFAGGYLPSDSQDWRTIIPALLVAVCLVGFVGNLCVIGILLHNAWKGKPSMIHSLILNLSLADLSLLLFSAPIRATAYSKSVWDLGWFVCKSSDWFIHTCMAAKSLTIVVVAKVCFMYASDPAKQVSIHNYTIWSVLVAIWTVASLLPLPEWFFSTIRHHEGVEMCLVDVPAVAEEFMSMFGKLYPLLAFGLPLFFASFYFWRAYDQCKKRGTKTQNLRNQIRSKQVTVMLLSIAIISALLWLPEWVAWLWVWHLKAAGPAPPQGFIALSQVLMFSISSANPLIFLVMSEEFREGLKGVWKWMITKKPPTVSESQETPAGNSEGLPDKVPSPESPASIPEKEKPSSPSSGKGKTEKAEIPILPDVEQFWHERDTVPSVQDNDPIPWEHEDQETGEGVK
TEAD-YAP inh – TEAD-YAP interaction inhibition; actives 1.4% (n = 640,000); HEK-TIYL cells, TEAD-Gal4/YAP UAS-luciferase luminescence; inhibition, % at 9.12 µM; in the data active = inhibition above about 32%;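 note: 0% = median of test compound wells and 100% = reference inhibitor wells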
FBW7 act – activators of human E3 ligase FBW7; Q969H0; AlphaScreen FBW7–phospho-cyclin E peptide binding, activator screen; normalized activity (activation), % at 26.1 µM; actives 0.13% (n = 650,000); AID 1259310; in the data active = normalized activity above about 1.9%;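 note: purified mutant Fbw7 with reduced substrate affinity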
MITF inh – blocks human microphthalmia-associated transcription factor | actives 0.91% (n = 650,000) | O75030 | AID 1259374 | inhibition, % at 2.6 µM | AlphaScreen MITF homodimerization, bead proximity signal; in the data active = inhibition above about 50%;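 note: 0% = vehicle wells with protein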
MITF confirm – human MITF inhibition, confirmation; shares compounds with MITF inh; AlphaScreen MITF homodimerization, biotin/His-MITF beads; inhibition, % at 2.6 µM; actives 16% (n = 4,700); AID 1259372;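 active = inhibition above a cutoff derived from the DMSO control wells, cut at about 28% in these data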;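 note: 0% = MITF dimer wells with DMSO only; inhibitors lower the bead chemiluminescence by keeping MITF from dimerizing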
AlphaScreen DR – counter-screen: compounds optically interfering with AlphaScreen | actives 6% (n = 480) | AlphaScreen optical interference counterscreen, cell-free | IC50, µM | shares compounds with MITF inh; call rule not given here
AS interf ctr – AlphaScreen optical interference, counter-screen; LysRS AlphaScreen counterscreen, signal interference, triplicate; inhibition, % at 2.6 µM; actives 7.6% (n = 4,700); shares compounds with MITF inh; AID 1259376;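 active = inhibition above a cutoff derived from the DMSO control wells, cut at about 30% in these data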
Starred values were filed as active, the others as inactive; x = no result given. An excerpt weighted towards active compounds, which were near 3.5% of everything screened.

SMILES | GPR151 activ | TEAD-YAP inh | FBW7 act | MITF inh | MITF confirm | AS interf ctr | others
CCOC(=O)C1=C(C)NC2=C(C(=O)CC(c3ccc(OC)c(OC)c3)C2)C1c1cccc([N+](=O)[O-])c1 (stereo unspecified) | -1 | 5 | 0 | -1 | x | x
CC(C)[C@H]1NC(=O)[C@H]2CN(C(=O)NCc3ccccc3)CCN2C1=O | -1 | 6 | 0 | 70* | 68* | -3 | AlphaScreen DR=>6.5
COc1ccc(CN2CCCC(C(=O)N3CCCCCC3)C2)cc1 (stereo unspecified) | 0 | 7 | 0 | 73* | -7 | -7
Oc1ccc(-c2nc(-c3ccc(-c4ccccc4)cc3)c(-c3ccc(-c4ccccc4)cc3)[nH]2)cc1 | -1 | 9 | 0 | 11 | x | x
COc1ccc(N2C(=O)/C(=C/c3ccc(OCC(=O)O)cc3)NC2=S)cc1 | 0 | 1 | 0 | 0 | x | x
CN1CCN(c2ccccc2NC(=O)c2ccc([N+](=O)[O-])cc2Cl)CC1 | -2 | -8 | 1 | 21 | x | x
NC(=O)Cn1nnc(-c2ccccc2NC(=O)C2CCCCC2)n1 | -1 | 2 | 0 | 84* | 12 | 11
CC[C@H](C)[C@@H]1NC(=O)[C@H]2CN(C(=O)NCc3ccccc3)CCN2C1=O | -1 | 9 | 0 | 74* | 66* | -7 | AlphaScreen DR=>6.5
Cc1ccc(N2C(=O)C3C(C2=O)C2(CO)C=CC3(C)O2)cc1[N+](=O)[O-] (stereo unspecified) | 1 | 7 | 0 | 53* | 43* | 5 | AlphaScreen DR=>6.5
COc1cc(CN2CCN(Cc3ccccc3C(F)(F)F)CC2)cc(OC)c1O | -1 | -1 | 0 | 68* | 2 | 23
C/C(=N\NC(=O)c1cc(-c2ccc(C)o2)[nH]n1)c1ccc(N)cc1 | -1 | -27 | 0 | 5 | x | x
O=C(CCSc1ccccc1)Nc1nc(-c2ccccn2)cs1 | 0 | 31 | 0 | -3 | x | x
O=C(O)C1(S(=O)(=O)c2cccc3nsnc23)CC1 | 0 | -8 | 0 | 3 | x | x
O=C(OCc1nc2ccccc2s1)c1ccc(O)cc1 | -6 | -13 | 0 | 6 | x | x
O=C(NCc1ccccc1)NC1(C(=O)N2CCN(c3ncccn3)CC2)CCCCC1 | 0 | -8 | 0 | 4 | x | x
NC1=NC(=O)/C(=C\c2ccc(-c3ccc(Cl)cc3Cl)o2)S1 | -1 | -1 | 0 | 13 | x | x
CC(C)CNc1ncnc2ccccc12 | 2 | 12 | 0 | -11 | x | x
C=CCNC(=O)C(=O)NCCC1=CCCCC1 | 1 | -11 | 0 | 11 | x | x
C[C@H]1C(=O)N2CCN(C(=O)NCc3ccccc3)C[C@@H]2C(=O)N1C | -1 | 9 | 0 | 76* | 73* | -7 | AlphaScreen DR=>6.5
COc1ccc(C)cc1NS(=O)(=O)c1ccc2c(c1)CCC(=O)N2 | -1 | 3 | 0 | 73* | 62* | -3 | AlphaScreen DR=>6.5
CC(C)n1cnc2c(NCc3ccccc3)nc(-c3ccc(C(=O)N4CCN(C)CC4)cc3)nc21 | 0 | -3 | 0 | 11 | x | x
Clc1ccc(OCCN2CCNCC2)c(Br)c1 | 2 | 13 | 0 | 65* | -13 | -2
CCn1c(O)c(/C=C2\C=Nc3ccc(Br)cc32)sc1=O | 1 | -9 | 0 | 15 | x | x
O=S(=O)(Nc1ccccn1)c1ccc(N=Cc2ccc3c(c2)OCO3)cc1 | 1 | 5 | 0 | 74* | 8 | 13
O=C(NCC1CCC2(CCN(Cc3cnc(-c4ccccc4)s3)CC2)O1)c1cccnc1 (stereo unspecified) | 0 | 26 | 0 | 70* | -4 | -8
SMILES | GPR151 activ | TEAD-YAP inh | FBW7 act | MITF inh | MITF confirm | AS interf ctr | others
COc1cc(CN2CCN(C3CCCCC3C)CC2)cc(OC)c1OC (stereo unspecified) | 1 | 6 | 0 | 74* | 10 | 9
CC(=O)NC1=NC(=O)/C(=C\c2cn(C(C)=O)nc2-c2ccc(F)cc2)S1 | 2 | 18 | 0 | 17 | x | x
CCOC(=O)c1ccc(N2C(=O)C(=O)/C(=C(\O)c3ccc(OC)cc3)C2c2ccccc2[N+](=O)[O-])cc1 (stereo unspecified) | -5 | -20 | 0 | 52* | 12 | 11
CCOc1ccccc1OCCN1CCN(c2ccccc2OC)CC1 | -2 | 10 | 1 | 89* | 4 | 25
COc1cc(C(C)=O)ccc1OCCN1CCN(Cc2ccccc2)CC1 | -1 | 11 | 1 | 62* | 6 | 10
CN(C)c1ccc(-c2nnc(SCC(N)=O)n2C)cc1 | -1 | -9 | 0 | -2 | x | x
c1ccc(-n2cnc3c(Nc4ccc(N5CCOCC5)cc4)nc(Nc4ccc5ncccc5c4)nc32)cc1 | 1 | 4 | 0 | -1 | x | x
Cc1ccc2c(c1)c(=O)c1ccccc1n2CC(=O)Nc1ccc(F)cc1F | -1 | -1 | 0 | 77* | 4 | 5
CC(=O)NC(c1ccc(Cl)cc1)c1cc([N+](=O)[O-])c2cccnc2c1O (stereo unspecified) | -2 | 8 | 0 | 35 | x | x
c1cncc(OC2CCN(Cc3ccc4c(c3)CN(Cc3ccn[nH]3)CCO4)CC2)c1 | 0 | 5 | 0 | -13 | x | x
Cc1ccc(Cc2cnc(NC(=O)COc3ccccc3C)s2)cc1 | 0 | 17 | 0 | 10 | x | x
O=C(OC1CCOC1=O)c1cc(-c2ccco2)nc2ccccc12 (stereo unspecified) | 0 | -11 | 0 | 75* | 76* | 3 | AlphaScreen DR=>7.2
Clc1cccc(CN2CCN(Cc3cccnc3)CC2)c1 | 0 | 7 | 0 | 85* | 8 | 17
O=C(NCCCO)C(=O)NC1CCCC1 | 1 | -5 | 0 | 9 | x | x
CC(NC(=O)COC(=O)/C=C/c1ccc(I)o1)C1CC2CCC1C2 (stereo unspecified) | 0 | -1 | 0 | 3 | x | x
Cc1cc(N2C(=O)c3ccc(C(=O)N4CCCCC4C)cc3C2=O)no1 (stereo unspecified) | 2 | 6 | 0 | 11 | x | x
Cc1ccc(CN(Cc2ccccc2)C(=S)NCC(=O)NC2CCCCC2)o1 | 0 | 2 | 0 | 7 | x | x
CCOc1ccc(CN2CCN(Cc3cnc(-c4ccccc4)s3)CC2CCO)cc1 (stereo unspecified) | -1 | 12 | 0 | 16 | x | x
c1ccc(CN2CCN(CCOCCOc3ccccc3)CC2)cc1 | 3 | 3 | 0 | 83* | 9 | 9
COc1ccc(C(=O)N2CCN(C3CCC(c4ccccc4)CC3)CC2)cc1 (stereo unspecified) | -1 | 3 | 0 | 56* | 14 | 16
O=C(CN1CCCCC1)Nc1c2c(nc3ccccc13)CCCC2 | 1 | 4 | 0 | 66* | 8 | 11
C[C@@H](OCc1ccccc1)[C@@H]1NC(=O)[C@H]2CN(C(=O)NC3CCCCC3)CCN2C1=O | 3 | -1 | -1 | 80* | 73* | -7 | AlphaScreen DR=>6.5
CCCCOc1ccc(OCCOCCN2CCN(CC)CC2)cc1 | 0 | -2 | 0 | 65* | 12 | 14
COc1cccc(CN2CCN(Cc3ccco3)CC2)c1 | -1 | -9 | 0 | 76* | 14 | 20
COc1ccc(NC(=O)CSCC(=O)Nc2c(C)n(C)n(-c3ccccc3)c2=O)cn1 | 1 | 6 | 0 | 4 | x | x
CN(C)CCNCCCOc1ccccc1 | -2 | 11 | 0 | 56* | 5 | 16
COc1cc(CN2CCN(c3ccccn3)CC2)ccc1O | -2 | 1 | 0 | 54* | -3 | 2
Cc1ccc(-c2nc3cccc(C)n3c2NCC2CCCO2)cc1 (stereo unspecified) | -2 | -48 | 0 | -5 | x | x
CCS(=O)(=O)N1CCN(Cc2cccnc2)CC1 | -1 | 0 | 0 | 78* | 11 | 12

High-throughput results as filed in PubChem.
